Measurements taken from PubChem BioAssay (NCI).
The panel holds about 79,000 compounds, 15% with a hit somewhere; the sample as a whole holds those more often. The source made the active and inactive calls. No stated cut-off is given here; in the data, active means growth inhibition above about 70%; inactive means the rest.

Experiments:
[1] = NCI Yeast Anticancer Drug Screen. Data for the rad50 strain (AID 155);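 further: 0% = growth of vehicle-only cultures of the same strain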; conditions: S. cerevisiae rad50 strain growth inhibition, stronger effect = higher value
Method in brief: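 A DNA repair-deficient yeast mutant serves as the test organism; compound-induced growth inhibition is calculated against vehicle-treated cells.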

[2] = NCI Yeast Anticancer Drug Screen. Data for the mec2-1 strain (AID 157); conditions: S. cerevisiae mec2-1 strain, stronger effect = higher value
Method in brief: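 Compounds were applied to mec2-1 yeast cells. Their growth was then compared with that of vehicle-treated cultures to give growth inhibition.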

[3] = NCI Yeast Anticancer Drug Screen. Data for the sgs1 mgt1 strain (AID 161);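 further: 0% = growth of cultures given vehicle only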; conditions: S. cerevisiae sgs1 mgt1 strain, stronger effect = higher value
Method in brief: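 Yeast cells carrying a defined DNA-repair defect were exposed to test compounds. Growth inhibition was measured relative to vehicle-treated controls.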

[4] = NCI Yeast Anticancer Drug Screen. Data for the cln2 rad14 strain (AID 165);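 further: 0% = growth equal to vehicle treated cultures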; conditions: S. cerevisiae cln2 rad14 strain, stronger effect = higher value
Method in brief: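 Strain: cln2 rad14 yeast, altered in cell cycle control and DNA damage repair. Read-out: growth inhibition vs vehicle.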

[5] = NCI Yeast Anticancer Drug Screen. Data for the bub3 strain (AID 167); conditions: S. cerevisiae bub3 mutant strain, stronger effect = higher value
Method in brief: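 Inhibition values come from growth of compound-treated mutant yeast normalised to vehicle-treated controls.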

[6] = NCI Yeast Anticancer Drug Screen. Data for the mlh1 rad18 strain (AID 175); conditions: S. cerevisiae mlh1 rad18 strain growth inhibition, stronger effect = higher value
Method in brief: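 A repair-deficient yeast strain is exposed to test compound, and growth is scored relative to vehicle-treated controls.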

[7] = at 5.0 µM (retest, dose inferred, filed as 0.5)
[8] = at 50.0 µM (retest, dose inferred, filed as 5.0)

Measured: growth inhibition

c1ccc(C2=NOC3(c4ccccc4)SC4CCCCC4CN23)cc1 (configuration not stated)
active: [1]; [8] 97% | [1]; at 50.0 µM 90.3% | [2]; [8] 98% | [2]; at 50.0 µM 93.7% | [3]; [8] 97% | [3]; at 50.0 µM 92.4% | [4]; [8] 98% | [4]; at 50.0 µM 90.4% | [5]; [8] 97% | [5]; at 50.0 µM 90.2% | [6]; [8] 98% | [6]; at 50.0 µM 90.1%
inactive: [1]; [7] 6% | [2]; [7] -22% | [3]; [7] 10% | [4]; [7] 15% | [5]; [7] 25% | [6]; [7] 8%

CN1CCN(CCCN)CC1
inactive: [1]; [7] -8% | [1]; [8] 8% | [1]; at 50.0 µM 3.7% | [2]; [7] -3% | [2]; [8] -25% | [2]; at 50.0 µM 25.1% | [3]; [7] -4% | [3]; [8] -3% | [3]; at 50.0 µM -29.9% | [4]; [7] 4% | [4]; [8] -4% | [4]; at 50.0 µM 29.9% | [5]; [7] 17% | [5]; [8] -14% | [5]; at 50.0 µM -18% | [6]; [7] -2% | [6]; [8] 5% | [6]; at 50.0 µM 11.1%

CNC1=C2NC(=O)/C(C)=C\C=C\C(C)C(O)C(C)C(O)C(C)C(OC(C)=O)C(C)C(OC)/C=C/OC3(C)Oc4c(C)c(O)c(c(c4C3=O)C1=O)C2=O (configuration not stated)
inactive: [1]; [7] -6% | [1]; [8] 56% | [1]; at 50.0 µM 52.3% | [2]; [7] -2% | [2]; [8] 61% | [2]; at 50.0 µM 52.8% | [3]; [7] 1% | [3]; [8] 55% | [3]; at 50.0 µM 45.7% | [4]; [7] -4% | [4]; [8] 59% | [4]; at 50.0 µM 49% | [5]; [7] -2% | [5]; [8] 58% | [5]; at 50.0 µM 52% | [6]; [7] -4% | [6]; [8] 64% | [6]; at 50.0 µM 56.5%

CC(C)(CCCCC(C)(C)NCC1COc2ccccc2O1)NCC1COc2ccccc2O1 (configuration not stated)
active: [1]; [8] 73% | [1]; at 50.0 µM 94.6% | [2]; [8] 81% | [2]; at 50.0 µM 96% | [3]; at 50.0 µM 96.8% | [4]; [8] 76% | [4]; at 50.0 µM 95% | [5]; [8] 79% | [5]; at 50.0 µM 97.4% | [6]; [8] 74% | [6]; at 50.0 µM 96.2%
inactive: [1]; [7] 3% | [2]; [7] -8% | [3]; [7] -10% | [3]; [8] 64% | [4]; [7] 0% | [5]; [7] -15% | [6]; [7] 2%

Cc1ccccc1NC(=S)N/N=C(/c1ccccc1)c1ccccn1
inactive: [1]; [7] 5% | [1]; at 50.0 µM 53.9% | [2]; [7] -17% | [2]; at 50.0 µM 61% | [3]; [7] 26% | [3]; at 50.0 µM 69.7% | [4]; [7] -38% | [4]; at 50.0 µM 68.4% | [5]; [7] -47% | [6]; [7] 26%
active: [1]; [8] 94% | [2]; [8] 92% | [3]; [8] 92% | [4]; [8] 91% | [5]; [8] 92% | [5]; at 50.0 µM 76.3% | [6]; [8] 92% | [6]; at 50.0 µM 75.4%

NC(=S)Nc1ccccc1O
active: [5]; [8] 72% | [5]; at 50.0 µM 80.3%
inactive: [1]; [7] 6% | [1]; [8] 43% | [1]; at 50.0 µM 50.5% | [2]; [7] -10% | [2]; [8] 19% | [2]; at 50.0 µM 50.9% | [3]; [7] 6% | [3]; [8] 15% | [3]; at 50.0 µM 40.9% | [4]; [7] 0% | [4]; [8] 21% | [4]; at 50.0 µM 8.25% | [5]; [7] 17% | [6]; [7] 14% | [6]; [8] 46% | [6]; at 50.0 µM 59.2%

O=C(O)c1ccc([N+](=O)[O-])o1
inactive: [1]; [7] 6% | [1]; [8] 32% | [1]; at 50.0 µM 61% | [2]; [7] 1% | [2]; [8] 16% | [2]; at 50.0 µM 25.1% | [3]; [7] 4% | [3]; [8] 27% | [4]; [7] 3% | [4]; [8] 11% | [4]; at 50.0 µM 17.6% | [5]; [7] -3% | [5]; [8] 10% | [5]; at 50.0 µM 38.3% | [6]; [7] 6% | [6]; [8] 41%
active: [3]; at 50.0 µM 70.8% | [6]; at 50.0 µM 71.5%

CN(C)CCCNCC(=O)Nc1ccc(S(=O)(=O)c2ccc(NC(=O)CNCCCN(C)C)cc2)cc1
inactive: [1]; [7] 2% | [2]; [7] -2% | [2]; at 50.0 µM 58.7% | [3]; [7] -11% | [4]; [7] 7% | [4]; [8] 66% | [5]; [7] 2% | [5]; at 50.0 µM 30.2% | [6]; [7] 3%
active: [1]; [8] 92% | [1]; at 50.0 µM 95.2% | [2]; [8] 97% | [3]; [8] 95% | [3]; at 50.0 µM 97.2% | [4]; at 50.0 µM 78.1% | [5]; [8] 89% | [6]; [8] 96% | [6]; at 50.0 µM 90.2%

Cc1c[nH]c2c(O)cc3c(c12)[C@H](CCl)CN3C(=O)c1cc2cc(NC(=O)Nc3ccc4[nH]c(C(=O)N5C[C@@H](CCl)c6c5cc(O)c5[nH]cc(C)c65)cc4c3)ccc2[nH]1
inactive: [1]; [7] 38% | [1]; at 50.0 µM 17.4% | [2]; [7] 30% | [2]; [8] 63% | [2]; at 50.0 µM 33.6% | [3]; [7] 33% | [3]; [8] 64% | [3]; at 50.0 µM -12.9% | [4]; [7] 14% | [4]; [8] 34% | [4]; at 50.0 µM -3.3% | [5]; [7] 34% | [5]; [8] 56% | [5]; at 50.0 µM -0.05% | [6]; at 50.0 µM 3.2%
active: [1]; [8] 70% | [6]; [7] 78% | [6]; [8] 86%
